Screening results (PubChem)
This excerpt belongs to a sample that is enriched for hits.
TSG101-PTAP inh: qHTS Validation Assay for Inhibitors of HIV-1 Budding by Blocking the Interaction of PTAP/TSG101: Sytravon Library Screen. Fluorescence polarization, FITC-PTAP peptide/Tsg101, 20 min. Potency, µM (highest dose often 115 µM), actives largely listed as inhibitors. 44,000 tested, under 10 active. AID 1347069, 2019
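Fluorescence polarization binding of Tsg101 binding domain (10 uM final) to FITC-labeled PTAP-motif peptide (50 nM final) in HEPES pH 7.5/NaCl/Tween 20/EDTA/TCEP buffer; 20 min at r.t. Actives by curve class, <25 µM, efficacy <60% inhibition.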
GALK inhibitor: qHTS Assay for Inhibitors of Human Galactokinase (GALK): NCGC Sytravon Library Screen. P51570. recombinant GALK, Kinase-Glo ATP luminescence, 1 h. Potency, µM (titrated, usually from 57.5 µM), most hits filed as inhibitors. 44,000 tested, under 10 active. AID 1347072, 2019
Target sequence (P51570 whole entry, looked up): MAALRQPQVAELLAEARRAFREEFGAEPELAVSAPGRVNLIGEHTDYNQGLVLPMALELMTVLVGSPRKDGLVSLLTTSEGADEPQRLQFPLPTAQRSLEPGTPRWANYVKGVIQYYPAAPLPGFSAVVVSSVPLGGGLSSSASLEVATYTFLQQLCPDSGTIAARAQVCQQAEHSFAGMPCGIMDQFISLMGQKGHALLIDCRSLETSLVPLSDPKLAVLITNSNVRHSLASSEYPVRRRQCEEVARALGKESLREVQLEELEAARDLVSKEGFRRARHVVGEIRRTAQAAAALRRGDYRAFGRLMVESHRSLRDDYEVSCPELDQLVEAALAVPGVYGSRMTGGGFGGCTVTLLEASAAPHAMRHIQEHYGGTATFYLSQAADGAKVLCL
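Compounds were pinned into ATP buffer, then GALK-galactose mix was added (final 5 nM enzyme, 35 uM ATP, 100 uM galactose, pH 8.0). After 1 h at room temperature, Kinase-Glo Plus was added and luminescence read.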
B2AR arrestin ag: qHTS assay of beta-arrestin-biased ligands of beta2-adrenergic receptor: NCGC Sytravon Library Screen. HTLA Tango cells, beta-arrestin recruitment, luciferase luminescence, 18 h. Potency, µM (doses to about 46.1 µM), usual class: activators. Beta-2 adrenergic receptor (Homo sapiens), P07550. 44,000 tested, under 10 active
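Tango cell line, 1% FBS DMEM; cpd titration up to 46 microM; 18 hr, 37 degrees C, 5% CO2. Luciferin/ATP substrate mix added, 15 min RT, luminescence. %Activity, CRC fitting, curve-class categorization.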
Each line names hits and unclear results; the compound was inactive in the other large screens. Calls follow the shape of the dose curve; as a rule, active = well fitted curve in the direction sought with a large enough effect; inconclusive = small, poorly fitted or top-dose-only effect, or another doubt; inactive = no such curve, though single readings can be large; an effect the other way counts as inactive or inconclusive.

Cc1cc2c(cc1S(=O)(=O)N(CCO)Cc1ccccc1)OCC(=O)N2	none
Cc1ccc(S(=O)(=O)c2cn(CC(=O)Nc3ccc4c(c3)OCO4)c3ccccc3c2=O)cc1C	none
Cc1ccc(C)c(NC(=O)C(c2ccccc2)N2Cc3ccccc3C2=O)c1 (configuration not stated)	none
O=C(NCc1ccccc1Cl)c1cc(=O)[nH]c2ccc(S(=O)(=O)N3CCCCC3)cc12	none
CCCC(=O)N1c2ncnn2C2(CCCCC2)[C@@H]2CCCC[C@@H]21	none
CCc1ccccc1NC(=O)c1ncoc1-c1ccco1	none
Cc1ccc(-c2nnn3c2nc(NCc2ccc4c(c2)OCO4)c2ccccc23)cc1	none
COc1cccc(N2CCN(C3C(=O)c4ccccc4N3C(C)=O)CC2)c1 (configuration not stated)	none
O=C(NCC(c1ccco1)S(=O)(=O)c1cccs1)c1ccc(C(F)(F)F)cc1 (configuration not stated)	none
COC(=O)c1scc(-c2ccc(C)cc2)c1S(=O)(=O)Nc1cccc(C(F)(F)F)c1	none
CC(C)CNC(=O)c1c(-c2ccccc2)c(-c2ccccc2)nn(C)c1=O	none
COc1ccccc1Nc1nc(C)nc(N)c1S(=O)(=O)c1ccccc1	none
COc1ccc(CCNC(=O)C(C)n2nc(C)c3sc4ccccc4c3c2=O)cc1OC (configuration not stated)	none
CCNC(=O)c1c(C)oc2ncn(C)c(=O)c12	none
CCN(CC)c1nn2c(=O)c(C(=O)NCCc3cccc(C)c3)cnc2s1	none
CCOC(=O)c1scc(-c2ccc(C)cc2)c1S(=O)(=O)N1CCN(c2ccccc2)CC1	none
Cc1cccc(N2CCN(C(=O)c3ccc4nc(N5CCC(C)CC5)sc4c3)CC2)c1C	none
COc1cccc(C2C(=O)N(C3CCCCC3)CC(=O)N2CCc2ccc(OC)c(OC)c2)c1 (configuration not stated)	none
O=C(NCCC1=CCCCC1)c1ccc2c(c1)N(Cc1ccccc1)C(=O)c1ccccc1S2(=O)=O	none
CCCCNC(=O)c1cccc(-n2c(C)nc3cccnc32)c1	none
CCCCN(C)CCNC(=O)c1ccc2c(=O)n(CCc3ccccc3)c(=O)[nH]c2c1	none
CSc1ccc(CNC(=O)c2cc3c(=O)n(Cc4ccco4)ccc3nc2C)cc1	none
CN(Cc1ccccc1)C(=O)CSc1nc(-c2ccc(F)cc2)cc(C(F)(F)F)n1	none
Cc1cc(F)ccc1S(=O)(=O)Nc1ccc2oc3c(c2c1)CC(C)CC3 (configuration not stated)	none
CCn1cc(/C=C(\NC(=O)c2ccc(C)cc2)C(=O)NCCCn2ccnc2)c2ccccc21	none
COc1cccc(NC(=O)/C(C#N)=C/c2ccc(-c3ccc(C)cc3)o2)c1	TSG101-PTAP inh 39.8µM
CCC(C)Sc1oc(-c2ccco2)nc1S(=O)(=O)c1ccc(Cl)cc1 (configuration not stated)	none
CCOCCOC(=O)c1ccc2c(c1)N(Cc1ccccc1C#N)C(=O)c1ccccc1S2(=O)=O	none
CCCCNC(=O)c1nn(-c2ccc(C)cc2)c(=O)n(C)c1=O	none
COc1ccc(C2CC(=O)Nc3c2c(=O)n(C)c2nc4ccccc4n32)cc1 (configuration not stated)	none
COc1cccc(C(=O)N2CCC(N3CCN(Cc4ccc(F)cc4)C(=O)C3=O)CC2)c1	none
Cc1ccccc1CSc1nc2cc(C(=O)NC3CCCC3)ccc2c(=O)n1Cc1ccccc1	none
O=C(CSc1nnc2[nH]c(=O)cc(-c3ccccc3)n12)Nc1cc(C(F)(F)F)ccc1Cl	none
COc1ccc(C(=O)NCCc2sc(-c3ccc(F)cc3)nc2C)cc1OC	none
O=C(Nc1cc(Cl)cc(Cl)c1)c1ccc(F)c(S(=O)(=O)NC2CCCC2)c1	none
COc1ccc(C)cc1NC(=O)N1CCN(S(=O)(=O)c2ccc3c(ccn3C)c2)CC1	none
COc1ccc(NC(=O)C2CCCN(S(=O)(=O)c3ccc(Cl)cc3)C2)cc1 (configuration not stated)	none
CCCCOc1ccc(CNC(=O)C2CCN(c3nnc(-n4cccc4CNc4ccc(C)cc4)s3)CC2)cc1	none
COc1ccc(CCNC(=O)CCc2c(C)nc3c(c(C)nn3-c3ccc(C)cc3)c2C)c(OC)c1	none
COc1ccc(NC(=O)/C(C#N)=C/c2ccc(C)o2)cc1	none
CCc1nnc2c(Nc3cccc(F)c3)nc3ccc(C(=O)c4ccccc4)cc3n12	none
O=C(CSc1nc2c([nH]c3ccccc32)c(=O)n1-c1ccccc1F)Nc1cccc(C(F)(F)F)c1	none
COc1ccc(N2CC(NC(=O)C(c3ccccc3)c3ccccc3)CC2=O)cc1 (configuration not stated)	none
COc1ccc(NC(=O)N2CCC(n3c(C)nc4cccnc43)CC2)cc1OC	none
COc1ccccc1NC(=O)c1sc2nc(N3CCOCC3)c3c(c2c1N)CC(C)(C)OC3	none
CCOC(=O)C(=O)Nc1nnc2n1CCS2	none
CCc1ccc(N2CCn3c2nc2c3c(=O)n(C/C=C/c3ccccc3)c(=O)n2C)cc1	none
CCC(C)S(=O)(=O)c1oc(-c2cccs2)nc1S(=O)(=O)c1ccccc1 (configuration not stated)	none
COc1ccccc1NC(=O)CCS(=O)(=O)c1cc2c3c(c1)CCN3C(=O)CC2	none
Cc1ccc(C)c(NC(=O)Cn2c(=O)n(CCC(C)C)c(=O)c3cccnc32)c1	none
Cc1ccc(-n2nc3c(N4CCC(C(=O)NC5CCCCC5)CC4)nnc(C)c3c2C)cc1	none
O=C(Nc1sc2c(c1C(=O)NCc1cccnc1)CCCC2)c1cc(=O)c2ccccc2o1	none
COc1cccc(CNC(=O)C(NS(=O)(=O)c2cccs2)C(C)C)c1 (configuration not stated)	none
CCOc1ccc(CNC(=O)C2CCN(S(=O)(=O)N3CCCCC3)CC2)cc1	none
O=C(Nc1ccc(C(F)(F)F)cc1)c1cc(S(=O)(=O)NC2CCCCCC2)ccc1F	none
CCc1nn2c(=O)cc(COC(=O)c3ccccc3NC(=O)C3CCCCC3)nc2s1	none
COc1ccc(CNc2nc3c(c(=O)n(C)c(=O)n3C)n2Cc2ccccc2Cl)cc1	none
Cc1ccc(CNC(=O)c2ccc(-n3cnc4cccnc43)cc2)cc1	none
COc1ccc2c(c1)CCc1c(C(=O)Nc3c(C)nn(Cc4c(Cl)cccc4Cl)c3C)noc1-2	none
Cc1cc(C)c2c(CC(=O)Nc3ccc(S(=O)(=O)Nc4ncccn4)cc3)coc2c1	none
COc1ccc(OC)c(C2c3c(-c4ccc(Br)cc4)n[nH]c3C(=O)N2c2ccc(Cl)cc2)c1 (configuration not stated)	none
COc1ccc(Cl)cc1NC(=O)c1nnn(Cc2cccc(C(F)(F)F)c2)c1N	none
COc1ccccc1Nc1cc(C(=O)NC2CCC(C)CC2)c2ccccc2n1 (configuration not stated)	none
COCCCNc1nc2c(S(=O)(=O)c3ccc(C)c(C)c3)nnn2c2ccc(Cl)cc12	none
Cc1cc(C)n2c(Nc3ccc(C(C)C)cc3)c(-c3ccsc3)nc2n1	none
COc1ccccc1NC(=O)CC1Sc2ccc(C(F)(F)F)cc2NC1=O (configuration not stated)	none
CCOCCSc1c(C)cnc2c1c(=O)n(C)c(=O)n2C	none
